Laboratory results as given in PubChem BioAssay (EPA / NIEHS).
Where “and” joins values, the source holds several entries; their conditions need not be identical. Identical values can stand only once. Records with an inconclusive call do not appear. The source holds several records for some structures; these can differ, active in one and inactive in another. Calls of active or inactive are those of the source. Rule for the calls, unless noted: active = hit-call score of the fitted dose curve at least 0.9, where 1 is the maximum; inactive = score below 0.9.

Columns and labels:
[1] = BSK_4H_Eotaxin3: BioMAP Diversity Plus: 4H Assay for Eotaxin 3 Biomarker Activity (AID 2283000); settings: primary human endothelial cells (HUVEC); actives raise or lower the signal
Procedure, shortened: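 Chemicals were added to human umbilical vein endothelium cultures, and Eotaxin-3 was quantified by ELISA at 24 h. Values were derived by bidirectional fitting with DMSO serving as negative control and activity baseline.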

[2] = read-out: Intercellular Adhesion Molecule 1 (ICAM1), ICAM1 (gene 3383); test: BSK_3C_ICAM1: BioMAP Diversity Plus: 3C Assay for Intercellular Adhesion Molecule 1 (ICAM1) Biomarker Activity (AID 2283003); settings: primary human endothelial cells (HUVEC); actives raise or lower the signal
Procedure, shortened: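 ICAM-1 levels measured by ELISA after HUVEC cultures in the 3C system had been dosed for 24 h. Gain or loss of signal relative to DMSO was fitted in both directions.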

[3] = molecular target: Retinoic acid receptor alpha (Homo sapiens) (UniProt P10276); test: ATG_RARa_TRANS: Attagene TRANS-FACTORIAL HepG2 Assay for human Retinoic Acid Receptor alpha (RARa) (AID 2283005; active = hit-call score of the fitted dose curve at least 0.9, where 1 is the maximum)
Procedure, shortened: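 Reporter transcripts, measured by RT-PCR with fluorescent labeling and capillary electrophoresis after 24 h dosing, reflect activity of an exogenous human RARa–GAL4 fusion in transiently transfected HepG2. Fitted for increase relative to DMSO.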

[4] = BSK_3C_Proliferation: Cell Proliferation Assessment in the BioMAP Diversity Plus: 3C Assay (AID 2283006); settings: primary human endothelial cells (HUVEC);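 for AC50: potency may reflect either rise or fall in cell number versus DMSO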
Procedure, shortened: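 Read-out is total protein by SRB absorbance at 560 nm, taken as a proxy for relative cell number. Primary human umbilical vein endothelium cultured below confluence was dosed for 48 h, TCA-fixed and SRB-stained; curves were fitted bidirectionally versus DMSO.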

[5] = molecular target: Peroxisome proliferator-activated receptor gamma (Homo sapiens) (UniProt P37231); test: ATG_PPARg_TRANS: Attagene TRANS-FACTORIAL HepG2 Assay for human Peroxisome Proliferator-activated Receptor-gamma (PPARg) (AID 2283007; active = hit-call score of the fitted dose curve at least 0.9, where 1 is the maximum)
Procedure, shortened: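 HepG2 cells are transiently transfected with GAL4-UAS reporter units driven by chimeric NR-Gal4 fusions and dosed for 24 h. Reporter mRNA is quantified by RT-PCR, 6-FAM labelling, HpaI digestion and capillary electrophoresis. Induction is scored against DMSO.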

[6] = molecular target: Nuclear receptor subfamily 1 group I member 2 (Homo sapiens) (UniProt O75469); test: ATG_PXR_TRANS: Attagene TRANS-FACTORIAL HepG2 Assay for human Pregnane X Receptor (PXR) (AID 2283008; active = hit-call score of the fitted dose curve at least 0.9, where 1 is the maximum)
Procedure, shortened: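 HepG2 cells transiently transfected with GAL4-UAS reporter units and PXR-Gal4 chimera, exposed 24 h. Reporter mRNA quantified by RT-PCR, fluorescent labelling, HpaI digestion and capillary electrophoresis; gain of signal vs DMSO.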

[7] = molecular target: human Retinoic Acid Receptor gamma (RARg), RARG (gene 5916) (UniProt P13631); test: ATG_RARg_TRANS: Attagene TRANS-FACTORIAL HepG2 Assay for human Retinoic Acid Receptor gamma (RARg) (AID 2283009; active = hit-call score of the fitted dose curve at least 0.9, where 1 is the maximum)
Procedure, shortened: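 Transient transfection of HepG2 with multi-reporter constructs, then 24 h chemical treatment. Total RNA isolated, reverse-transcribed, PCR-amplified, fluorescently labelled and resolved by capillary electrophoresis; activity scored as mRNA induction versus DMSO.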

[8] = molecular target: Retinoic acid receptor RXR-alpha (Homo sapiens) (UniProt P19793); test: ATG_RXRa_TRANS: Attagene TRANS-FACTORIAL HepG2 Assay for human Retinoid X Receptor alpha (RXRa) (AID 2283012; active = hit-call score of the fitted dose curve at least 0.9, where 1 is the maximum)
Procedure, shortened: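 Transient transfection of human HepG2 with multiple GAL4-UAS reporter constructs; 24 h compound exposure; total RNA isolated, reverse-transcribed, PCR-amplified, 6-FAM labelled, HpaI-cut, resolved by capillary electrophoresis. Positive-direction fit versus DMSO.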

[9] = molecular target: human Retinoid X Receptor beta (RXRb), RXRB (gene 6257) (UniProt P28702); test: ATG_RXRb_TRANS: Attagene TRANS-FACTORIAL HepG2 Assay for human Retinoid X Receptor beta (RXRb) (AID 2283013; active = hit-call score of the fitted dose curve at least 0.9, where 1 is the maximum)
Procedure, shortened: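 Transfect HepG2 with GAL4-UAS multi-reporter constructs (chimeric NR-Gal4, TRANS format); dose compound 24 h; isolate RNA, RT-PCR, FAM primer extension, HpaI digest; quantify by capillary electrophoresis; positive direction vs DMSO.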

[10] = read-out: E-selectin (Homo sapiens) (UniProt P16581); test: BSK_3C_Eselectin: BioMAP Diversity Plus: 3C Assay for Eselectin Biomarker Activity (AID 2283015); settings: primary human endothelial cells (HUVEC); actives raise or lower the signal
Procedure, shortened: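 ELISA read-out of E-selectin on endothelial monolayers after 24 h chemical treatment. Human umbilical vein primary cells served as the system, with DMSO defining baseline activity for bidirectional fitting.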

[11] = read-out: Interleukin-1 alpha (IL1a), IL1A (gene 3552); test: BSK_BE3C_IL1a: BioMAP Diversity Plus: BE3C Assay for Interleukin-1 alpha (IL1a) Biomarker Activity (AID 2283016); settings: primary human bronchial epithelial cells; actives raise or lower the signal
Procedure, shortened: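 BE3C primary human bronchial epithelium; cpd 24 h; IL-1a by ELISA; bidirectional fit vs DMSO; parallel SRB (0.1% SRB, 10% TCA fix, 560 nm) for cytotoxicity.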

[12] = read-out: Monocyte Chemoattractant Protein-1 (MCP1), CCL2 (gene 6347); test: BSK_3C_MCP1: BioMAP Diversity Plus: 3C Assay for Monocyte Chemoattractant Protein-1 (MCP1) Biomarker Activity (AID 2283017); settings: primary human endothelial cells (HUVEC); actives raise or lower the signal
Procedure, shortened: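 ELISA read-out of MCP-1 from human umbilical vein endothelial cell cultures harvested 24 h post-dosing. Gain or loss of signal was fitted relative to DMSO.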

[13] = read-out: Monocyte Chemoattractant Protein-1 (MCP1), CCL2 (gene 6347); test: BSK_4H_MCP1: BioMAP Diversity Plus: 4H Assay for Monocyte Chemoattractant Protein-1 (MCP1) Biomarker Activity (AID 2283018); settings: primary human endothelial cells (HUVEC); actives raise or lower the signal
Procedure, shortened: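 ELISA read-out of MCP-1 from human vascular endothelial primary cells taken at 24 hours after compound exposure. Activity was fitted in both directions relative to DMSO, which served as negative control.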

[14] = read-out: Human Leukocyte Antigen - DR isotype (HLADR), HLA-DRA (gene 3122); test: BSK_3C_HLADR: BioMAP Diversity Plus: 3C Assay for Human Leukocyte Antigen - DR isotype (HLADR) Biomarker Activity (AID 2283019); settings: primary human endothelial cells (HUVEC); actives raise or lower the signal
Procedure, shortened: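 ELISA readout of surface HLA-DR on human umbilical vein endothelium, taken 24 h after chemical treatment. Gain- and loss-of-signal were both fitted relative to DMSO.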

[15] = molecular target: human Peroxisome Proliferator-activated Receptor delta (PPARd), PPARD (gene 5467) (UniProt Q03181); test: ATG_PPARd_TRANS: Attagene TRANS-FACTORIAL HepG2 Assay for human Peroxisome Proliferator-activated Receptor delta (PPARd) (AID 2283002; active = hit-call score of the fitted dose curve at least 0.9, where 1 is the maximum)
Procedure, shortened: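 Transient HepG2 transfection (multiple GAL4-UAS RTUs, chimeric receptor-Gal4); 24 h dosing; total RNA → oligo(dT) RT → PCR → 6-FAM primer extension → HpaI cut → CE. Positive direction vs DMSO.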

[16] = molecular target: human RAR-related Orphan Receptor beta (RORb), RORB (gene 6096) (UniProt Q92753); test: ATG_RORb_TRANS: Attagene TRANS-FACTORIAL HepG2 Assay for human RAR-related Orphan Receptor beta (RORb) (AID 2283010; active = hit-call score of the fitted dose curve at least 0.9, where 1 is the maximum)
Procedure, shortened: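 Readout is reporter-gene mRNA induction, detected as fluorescence after RT-PCR and capillary electrophoresis, fitted for gain of signal against DMSO controls. Transiently transfected HepG2 liver cells carrying GAL4-UAS reporter constructs were treated for 24 hours.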

[17] = molecular target: human RAR-related Orphan Receptor gamma (RORg), RORC (gene 6097) (UniProt P51449); test: ATG_RORg_TRANS: Attagene TRANS-FACTORIAL HepG2 Assay for human RAR-related Orphan Receptor gamma (RORg) (AID 2283011; active = hit-call score of the fitted dose curve at least 0.9, where 1 is the maximum)
Procedure, shortened: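 First, HepG2 liver cells were transfected with GAL4-UAS-driven reporter constructs and the RORg-Gal4 fusion. Next, they were treated with chemical for 24 h. Finally, reporter mRNA was quantified by RT-PCR and capillary electrophoresis, with upward activity fitted against DMSO.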

[18] = molecular target: human Thyroid Receptor alpha (THRa1), THRA (gene 7067) (UniProt P10827); test: ATG_THRa1_TRANS: Attagene TRANS-FACTORIAL HepG2 Assay for human Thyroid Receptor alpha (THRa1) (AID 2283014; active = hit-call score of the fitted dose curve at least 0.9, where 1 is the maximum)
Procedure, shortened: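 Reporter transcript induction, read by capillary electrophoresis of 6-FAM-labelled RT-PCR products, reflects activity of a transfected THRa1-Gal4 fusion in HepG2 liver cells. Cells were dosed for 24 h; activity was fitted in the positive direction against DMSO.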

Measured: AC50

Sequence of human RAR-related Orphan Receptor beta (RORb), RORB (gene 6096) (Q92753 whole entry, looked up, the tested form may be a part): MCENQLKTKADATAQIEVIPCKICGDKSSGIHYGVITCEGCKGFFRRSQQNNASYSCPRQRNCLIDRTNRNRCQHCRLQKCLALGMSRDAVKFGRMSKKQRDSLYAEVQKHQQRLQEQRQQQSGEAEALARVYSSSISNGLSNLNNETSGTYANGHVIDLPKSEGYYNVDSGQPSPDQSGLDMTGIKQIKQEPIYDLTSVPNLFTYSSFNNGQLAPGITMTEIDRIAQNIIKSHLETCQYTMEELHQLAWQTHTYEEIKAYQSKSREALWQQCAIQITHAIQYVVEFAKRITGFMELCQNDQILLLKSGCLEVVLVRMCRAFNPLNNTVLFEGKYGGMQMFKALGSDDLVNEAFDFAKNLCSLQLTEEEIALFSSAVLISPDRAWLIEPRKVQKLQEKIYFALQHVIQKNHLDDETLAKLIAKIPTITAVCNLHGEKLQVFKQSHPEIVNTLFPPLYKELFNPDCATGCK
Sequence of Retinoic acid receptor alpha (Homo sapiens) (P10276 whole entry, looked up, the tested form may be a part): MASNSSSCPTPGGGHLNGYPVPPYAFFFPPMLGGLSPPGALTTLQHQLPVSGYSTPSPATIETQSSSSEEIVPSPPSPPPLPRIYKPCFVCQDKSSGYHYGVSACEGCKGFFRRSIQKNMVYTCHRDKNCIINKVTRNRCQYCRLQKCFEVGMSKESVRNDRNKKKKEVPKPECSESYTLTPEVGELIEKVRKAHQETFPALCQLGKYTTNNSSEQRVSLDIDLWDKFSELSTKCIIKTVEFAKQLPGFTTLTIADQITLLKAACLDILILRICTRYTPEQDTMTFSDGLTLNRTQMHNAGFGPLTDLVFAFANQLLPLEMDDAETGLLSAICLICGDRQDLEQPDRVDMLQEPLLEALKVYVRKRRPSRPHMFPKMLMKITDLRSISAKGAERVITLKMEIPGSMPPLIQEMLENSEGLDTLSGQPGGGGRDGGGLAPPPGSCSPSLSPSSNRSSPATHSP
Sequence of human RAR-related Orphan Receptor gamma (RORg), RORC (gene 6097) (P51449 whole entry, looked up, the tested form may be a part): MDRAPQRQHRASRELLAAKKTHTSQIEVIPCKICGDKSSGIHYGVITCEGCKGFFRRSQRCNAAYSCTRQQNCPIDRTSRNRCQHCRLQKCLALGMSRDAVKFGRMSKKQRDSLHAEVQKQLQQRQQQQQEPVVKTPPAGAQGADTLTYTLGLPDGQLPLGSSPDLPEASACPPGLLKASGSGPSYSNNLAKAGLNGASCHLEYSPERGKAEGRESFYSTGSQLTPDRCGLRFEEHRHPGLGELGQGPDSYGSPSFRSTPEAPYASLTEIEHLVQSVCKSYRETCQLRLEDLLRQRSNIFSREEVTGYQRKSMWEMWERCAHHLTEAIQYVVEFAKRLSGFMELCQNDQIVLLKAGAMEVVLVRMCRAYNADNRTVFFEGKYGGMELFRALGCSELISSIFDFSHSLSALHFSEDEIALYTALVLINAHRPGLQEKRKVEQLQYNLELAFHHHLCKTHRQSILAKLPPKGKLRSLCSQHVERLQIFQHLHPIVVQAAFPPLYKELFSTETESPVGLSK
Sequence of human Retinoic Acid Receptor gamma (RARg), RARG (gene 5916) (P13631 whole entry, looked up): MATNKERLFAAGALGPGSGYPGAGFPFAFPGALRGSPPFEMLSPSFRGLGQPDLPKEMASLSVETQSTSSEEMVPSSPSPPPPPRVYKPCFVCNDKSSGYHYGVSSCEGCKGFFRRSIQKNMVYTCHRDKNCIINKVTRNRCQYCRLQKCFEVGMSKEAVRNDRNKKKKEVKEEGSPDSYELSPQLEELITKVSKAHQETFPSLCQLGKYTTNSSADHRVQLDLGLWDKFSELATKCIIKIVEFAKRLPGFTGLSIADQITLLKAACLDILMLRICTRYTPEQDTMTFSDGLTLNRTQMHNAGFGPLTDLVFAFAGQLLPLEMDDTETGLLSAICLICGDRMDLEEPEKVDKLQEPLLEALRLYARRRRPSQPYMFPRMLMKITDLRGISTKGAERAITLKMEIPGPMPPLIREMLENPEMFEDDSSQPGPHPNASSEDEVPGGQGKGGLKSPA
Sequence of human Thyroid Receptor alpha (THRa1), THRA (gene 7067) (P10827 whole entry, looked up, the tested form may be a part): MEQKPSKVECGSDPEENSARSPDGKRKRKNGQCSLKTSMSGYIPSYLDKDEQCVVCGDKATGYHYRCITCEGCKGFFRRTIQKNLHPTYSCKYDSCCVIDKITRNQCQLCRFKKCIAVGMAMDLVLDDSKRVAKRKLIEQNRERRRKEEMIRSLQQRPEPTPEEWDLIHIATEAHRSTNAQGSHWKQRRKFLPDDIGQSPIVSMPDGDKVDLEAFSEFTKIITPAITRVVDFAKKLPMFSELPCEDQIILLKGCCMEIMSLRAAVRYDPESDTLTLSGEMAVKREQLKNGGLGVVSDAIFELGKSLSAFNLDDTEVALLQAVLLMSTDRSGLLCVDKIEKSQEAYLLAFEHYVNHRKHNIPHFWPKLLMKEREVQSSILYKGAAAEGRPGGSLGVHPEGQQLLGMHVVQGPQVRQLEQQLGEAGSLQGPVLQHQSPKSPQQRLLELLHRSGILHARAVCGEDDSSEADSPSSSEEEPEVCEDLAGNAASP
Sequence of human Peroxisome Proliferator-activated Receptor delta (PPARd), PPARD (gene 5467) (Q03181 whole entry, looked up, the tested form may be a part): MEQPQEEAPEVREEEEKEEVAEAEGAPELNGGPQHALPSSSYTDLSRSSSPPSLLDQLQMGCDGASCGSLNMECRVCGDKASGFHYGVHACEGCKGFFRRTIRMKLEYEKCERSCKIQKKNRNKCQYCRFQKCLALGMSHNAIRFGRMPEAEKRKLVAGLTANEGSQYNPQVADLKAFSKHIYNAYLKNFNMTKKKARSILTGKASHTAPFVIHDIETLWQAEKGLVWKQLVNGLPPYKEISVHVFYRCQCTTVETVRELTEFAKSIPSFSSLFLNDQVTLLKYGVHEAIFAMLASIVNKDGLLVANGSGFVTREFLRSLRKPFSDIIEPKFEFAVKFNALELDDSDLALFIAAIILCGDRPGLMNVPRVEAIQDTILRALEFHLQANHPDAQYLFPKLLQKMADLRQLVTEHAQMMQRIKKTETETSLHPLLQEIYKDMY
Sequence of Nuclear receptor subfamily 1 group I member 2 (Homo sapiens) (O75469 whole entry, looked up, the tested form may be a part): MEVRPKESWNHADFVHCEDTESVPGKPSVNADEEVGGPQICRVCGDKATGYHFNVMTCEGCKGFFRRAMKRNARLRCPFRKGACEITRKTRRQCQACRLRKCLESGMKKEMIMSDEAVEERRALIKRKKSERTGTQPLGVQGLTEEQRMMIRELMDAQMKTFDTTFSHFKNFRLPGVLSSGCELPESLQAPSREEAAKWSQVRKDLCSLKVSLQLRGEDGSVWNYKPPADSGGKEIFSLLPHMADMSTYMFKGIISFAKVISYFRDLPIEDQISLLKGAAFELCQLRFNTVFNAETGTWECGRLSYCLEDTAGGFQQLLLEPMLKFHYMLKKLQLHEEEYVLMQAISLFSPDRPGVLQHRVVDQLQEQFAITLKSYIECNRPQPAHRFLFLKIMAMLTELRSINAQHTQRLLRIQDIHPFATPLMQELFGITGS
Sequence of human Retinoid X Receptor beta (RXRb), RXRB (gene 6257) (P28702 whole entry, looked up, the tested form may be a part): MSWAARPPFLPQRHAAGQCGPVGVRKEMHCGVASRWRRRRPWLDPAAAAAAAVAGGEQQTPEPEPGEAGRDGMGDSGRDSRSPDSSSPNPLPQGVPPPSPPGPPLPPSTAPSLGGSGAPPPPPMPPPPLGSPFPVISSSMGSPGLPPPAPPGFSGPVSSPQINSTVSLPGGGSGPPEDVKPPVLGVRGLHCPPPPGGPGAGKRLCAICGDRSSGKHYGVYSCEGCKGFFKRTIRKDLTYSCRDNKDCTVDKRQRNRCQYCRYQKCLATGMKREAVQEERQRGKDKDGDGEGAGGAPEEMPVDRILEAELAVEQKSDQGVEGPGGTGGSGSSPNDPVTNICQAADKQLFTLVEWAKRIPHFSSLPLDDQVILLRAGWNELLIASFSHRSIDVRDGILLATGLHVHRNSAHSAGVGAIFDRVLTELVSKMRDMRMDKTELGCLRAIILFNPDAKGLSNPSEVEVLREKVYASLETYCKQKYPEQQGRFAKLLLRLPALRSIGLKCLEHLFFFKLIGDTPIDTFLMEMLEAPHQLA
Sequence of Retinoic acid receptor RXR-alpha (Homo sapiens) (P19793 whole entry, looked up, the tested form may be a part): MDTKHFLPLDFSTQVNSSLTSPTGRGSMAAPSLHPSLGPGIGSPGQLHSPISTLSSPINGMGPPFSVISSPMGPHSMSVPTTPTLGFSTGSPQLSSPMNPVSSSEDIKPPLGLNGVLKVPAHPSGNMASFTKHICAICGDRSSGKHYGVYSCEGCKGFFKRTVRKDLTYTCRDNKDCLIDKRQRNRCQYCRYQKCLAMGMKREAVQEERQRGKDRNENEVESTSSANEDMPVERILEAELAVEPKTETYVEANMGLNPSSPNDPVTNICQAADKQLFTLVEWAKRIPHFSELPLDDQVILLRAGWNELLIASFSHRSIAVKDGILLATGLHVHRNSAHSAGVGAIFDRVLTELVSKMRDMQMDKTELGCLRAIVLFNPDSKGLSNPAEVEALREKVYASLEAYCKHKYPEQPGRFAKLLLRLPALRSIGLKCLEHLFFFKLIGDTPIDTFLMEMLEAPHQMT
Sequence of E-selectin (Homo sapiens) (P16581 whole entry, looked up): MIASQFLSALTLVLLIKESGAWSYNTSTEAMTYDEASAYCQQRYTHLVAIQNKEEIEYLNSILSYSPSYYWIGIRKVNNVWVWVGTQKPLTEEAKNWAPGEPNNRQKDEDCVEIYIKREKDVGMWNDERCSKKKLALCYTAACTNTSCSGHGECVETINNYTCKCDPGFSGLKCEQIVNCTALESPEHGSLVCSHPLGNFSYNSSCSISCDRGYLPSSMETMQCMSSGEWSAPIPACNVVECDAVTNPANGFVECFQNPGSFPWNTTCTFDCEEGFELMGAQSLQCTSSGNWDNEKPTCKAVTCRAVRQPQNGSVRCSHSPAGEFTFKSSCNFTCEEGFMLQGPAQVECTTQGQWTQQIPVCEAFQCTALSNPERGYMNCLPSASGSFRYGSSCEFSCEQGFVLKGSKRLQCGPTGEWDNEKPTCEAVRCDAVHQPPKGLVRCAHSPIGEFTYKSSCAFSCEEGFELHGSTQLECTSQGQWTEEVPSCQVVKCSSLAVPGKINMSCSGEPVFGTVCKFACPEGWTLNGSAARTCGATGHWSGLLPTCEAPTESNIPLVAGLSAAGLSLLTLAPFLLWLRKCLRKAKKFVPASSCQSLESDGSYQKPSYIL

CO[Si](OC)(c1ccccc1)c1ccccc1
inactive: [1] | [2] | [3] | [5] | [7] | [8] | [9] | [11]
active: [4] 37 µM | [6] 15.4 µM | [10] 31 µM | [12] 32 µM | [13] 148 nM | [14] 32.5 µM

C=CC(F)(F)C(F)(F)C(F)(F)C(F)(F)C(F)(F)C(F)(F)C(F)(F)C(F)(F)C=C
inactive: [1] | [15] | [2] | [4] | [5] | [7] | [16] | [17] | [8] | [9] | [10] | [11] | [12] | [13] | [14]

CCc1ccc(C(c2ccc(CC)cc2)C(Cl)Cl)cc1
active: [1] 14.1 µM | [4] 13.1 µM | [6] 3.55 µM | [12] 12.9 µM | [13] 10700 nM | [14] 11.8 µM
inactive: [15] | [2] | [5] | [17] | [8] | [9] | [18] | [10] | [11]

CCc1c(Br)c(Br)c(Br)c(Br)c1Br
inactive: [15] | [2] | [3] | [4] | [7] | [16] | [8] | [10] | [11] | [12] | [13] | [14]
active: [1] 20 µM | [9] 5.94 µM

FC(F)(F)C(F)(F)C(F)(F)N(C(F)(F)C(F)(F)C(F)(F)F)C(F)(F)C(F)(F)C(F)(F)F
inactive: [1] | [15] | [2] | [3] | [4] | [5] | [7] | [9] | [10] | [11] | [12] | [13] | [14]

COC(=O)CCC(F)(F)C(F)(F)C(F)(F)C(F)(F)F
inactive: [1] | [15] | [2] | [4] | [6] | [7] | [9] | [10] | [11] | [12] | [13] | [14]

CCCCNc1ccccc1
inactive: [1] | [15] | [2] | [4] | [5] | [16] | [9] | [18] | [10] | [11] | [12] | [13] | [14]

O=C(O)C(F)(F)C(F)(F)OC(F)(F)F
inactive: [1] | [2] | [3] | [4] | [5] | [6] | [7] | [16] | [17] | [10] | [11] | [12] | [13] | [14]

O=P(O)(O)OCCC(F)(F)C(F)(F)C(F)(F)C(F)(F)C(F)(F)C(F)(F)F
inactive: [1] | [15] | [2] | [4] | [6] | [16] | [17] | [8] | [18] | [10] | [11] | [12] | [13] | [14]

FC(F)(F)C(F)(F)CNCC(F)(F)C(F)(F)F
inactive: [1] | [15] | [2] | [4] | [5] | [6] | [7] | [8] | [9] | [10] | [11] | [12] | [13] | [14]

Cc1ccc(S(=O)(=O)OCC(F)(F)C(F)(F)C(F)(F)C(F)(F)C(F)(F)C(F)F)cc1
inactive: [1] | [15] | [2] | [4] | [5] | [7] | [16] | [8] | [10] | [11] | [12] | [13] | [14]
active: [4] 30 µM | [6] 2.98 µM | [9] 7.9 µM | [10] 33.4 µM | [11] 44.8 µM

FC(F)(F)C(F)(F)C(F)(F)CI
inactive: [1] | [2] | [3] | [4] | [6] | [16] | [17] | [9] | [10] | [11] | [12] | [13] | [14]

FC(F)(F)C(F)(F)C(F)(F)C(F)(F)C(F)(F)CCI
active: [4] 30 µM | [5] 73 µM | [9] 35.9 µM
inactive: [1] | [15] | [2] | [4] | [6] | [7] | [16] | [17] | [8] | [10] | [11] | [12] | [13] | [14]

OCCCC(F)(F)C(F)(F)C(F)(F)C(F)(F)C(F)(F)C(F)(F)C(F)(F)F
active: [1] 45.2 µM and 43.2 µM | [2] 45.1 µM and 52.9 µM | [4] 10.3 µM and 10.4 µM | [8] 42.3 µM | [9] 6.49 µM and 7.94 µM | [10] 23.3 µM and 48.9 µM | [11] 44.1 µM and 47.9 µM | [12] 30.8 µM and 44.4 µM | [13] 45.7 µM and 45.1 µM | [14] 44.1 µM and 36.1 µM
inactive: [15] | [5] | [7] | [8]
